# Assay outcomes: PubChem, National Center for Advancing Translational Sciences (NCATS)
# ELG1 repair inh = qHTS screen for small molecules that inhibit ELG1-dependent DNA repair in human embryonic kidney (HEK293T) cells expressing luciferase-tagged ELG1 | HEK293T ELG1-luciferase reporter, luminescence, 16 h; DNA damage induced by 5-fluorouridine | Potency, µM (highest dose often 46.1 µM), inactives show at the highest dose activity change, negative = inhibition, usual class: inhibitors | 2.3% of 330,000 active | AID 504467, 2011; note: % is set by controls: 0 for no effect and ±100 for the full control effect; nearly all actives have a fitted effect of over 55% in size
#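 DMSO vehicle served as the neutral condition. Each well held 2,000 cells given 5-fluorouridine plus compound; after 16 hr at 37 °C/5% CO2, ONE-Glo was added and luciferase measured 30 min later.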
# SW480 rerep = A quantitative high throughput screen for small molecules that induce DNA re-replication in SW480 colon adenocarcinoma cells; SW480 DNA re-replication, Hoechst DNA content imaging, 48 h; Potency, µM (titrated, usually from 46.1 µM), without a hit: top-dose re-replication activation, actives largely listed as activators; 1.8% of 340,000 active; note: % of control where 0% means no effect; nearly all actives have a fitted effect of over 55% in size
#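 Readout is total intensity of Hoechst-stained nuclei, excited at 405 nm and collected at 500-530 nm. Compound treatment lasted 48 hr at 37 C in 5% CO2 before staining.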
# KB-V1 MDR tox = qHTS assay for MDR1-selective chemotherapeutics: Primary screen using the drug-selected MDR subline cells KB-V1; KB-V1 MDR cells viability, CellTiter-Glo, 72 h; Potency, µM (doses to about 46.1 µM), actives largely listed as cytotoxic; 3.4% of 400,000 active; AID 1347076, 2019; note: % is set by controls: 0 for no effect and ±100 for the full control effect; nearly all actives have a fitted effect of over 60% in size
#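 Drug-selected KB-V1 cells, grown in DMEM lacking phenol red with 10% FBS, receive compound titrations; after three days at 37 degrees C, surviving cell ATP is quantified by CellTiter-Glo luminescence and responses normalized and curve-fitted.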
# KB-3-1 cytotox = qHTS assay for MDR1-selective chemotherapeutics: Primary screen using the parental adenocarcinoma cell KB-3-1; KB-3-1 viability, CellTiter-Glo ATP luminescence, 72 h; Potency, µM (top dose mostly 46.1 µM), hits mostly cytotoxic; 1.4% of 400,000 active; note: % is set by controls: 0 for no effect and ±100 for the full control effect; nearly all actives have a fitted effect of over 60% in size
#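 Viability of parental KB-3-1 cells, measured by CellTiter-Glo luminescence, followed a 72 h incubation at 37 °C with pinned compounds in phenol-red-free DMEM containing 10% FBS.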
# MCF10A rerep = A quantitative high throughput screen for small molecules that induce DNA re-replication in MCF 10a normal breast cells | Potency, µM (highest dose often 46.1 µM), for the others: top-dose activity, positive = re-replication, most hits filed as activators | 2.9% of 350,000 active | MCF 10A DNA re-replication, Hoechst nuclear intensity, 48 h; note: % of control where 0% means no effect; nearly all actives have a fitted effect of over 50% in size
# An asterisk follows results filed as active; i = inactive; ? = inconclusive; / = no result given; ! = not confirmed by another sample; [ ] = dose if it differs, or a comment. The list is not random: actives were taken first. Their share in the collection is about 8.2%. Calls come from the whole dose curve; as a rule, active = well fitted curve in the direction sought with a large enough effect; inconclusive = small, poorly fitted or top-dose-only effect, or another doubt; inactive = no such curve, though single readings can be large; an effect the other way counts as inactive or inconclusive. Potency is the fitted concentration of half-maximal effect.
SMILES,ELG1 repair inh,SW480 rerep,KB-V1 MDR tox,KB-3-1 cytotox,MCF10A rerep
COc1ccc(C(=O)/C(=C\c2ccco2)N2C=CC=CC2=C(C#N)C#N)cc1,?,?,7.3µM*,?,1.3µM*
CCOC(=O)c1ccc(NC(=S)N2CCSC2c2ccc(OC)cc2)cc1 (centres undefined),13%,6%,18µM*,i,11%
COc1ccccc1NC(=O)Cn1c(=O)n(Cc2ccccc2)c(=O)c2sc3ccccc3c21,/,/,i,i,/
COc1ccc(OC)c(NC(=O)CCN2CC(C)CC(C)C2)c1 (centres undefined),3%,-10%,i,i,4%
CCCCNC(=O)CCC(=O)Nc1ccc2nc(N3CCC(C)CC3)cc(C)c2c1,?,?,i,i,21µM*
CCCCCn1c(=NC(=O)c2cccnc2)c(C#N)cc2c(=O)n3cccc(C)c3nc21,/,8.2µM*,i,i,13µM*
CC(C)(C)c1ccc(-n2nc(C(N)=O)c(O)cc2=O)cc1,0%,?,i,i,23%
CCOc1ccc(N/C(N)=N/c2nc(CSc3nnc(C)s3)cc(=O)[nH]2)cc1,?,?,?,0.73µM*,?
CCOC(=O)c1ccc(NC(=O)C2CCCO2)cc1 (centres undefined),?,-9%,i,i,1%
COC(=O)C1=CN(c2ccc3c(c2)OCO3)C(N)=C(C#N)C1c1ccc(-c2ccccc2)cc1 (centres undefined),/,/,3.7µM*,4.6µM*,/
CC(=O)Nc1cccc(Nc2cnccn2)c1,/,/,i,i,/
CCOC(=O)C1=C(C)NC(=O)NC1c1ccc(OC)c(Cl)c1 (centres undefined),1%,-5%,21µM*,i,-7%
CC(NC(=O)C(=O)Nc1c2c(nn1-c1ccccc1)CSC2)c1ccccc1 (centres undefined),/,/,i,i,/
Cc1ccc(O)c(C(=O)c2cnn(C(=O)Cc3csc(C)n3)c2)c1,16µM*,-1%,?,?,?
CC(C)(C)OC(=O)NCc1ccc(CNC(=O)c2nc[nH]c2C(=O)NCc2ccccc2)cc1,?,?,i,i,?
C(=Nc1cnc2ccccc2c1)c1ccnc2ccccc12,/,/,i,i,/
Oc1ccc(Nc2nc(N3CCCC3)c3ccccc3n2)cc1,8%,?,i,9.2µM*,?
Cc1nnn(C23C[C@@H]4C[C@@H](CC(C(=O)N5CCN(c6ccccc6)CC5)(C4)C2)C3)n1,23µM*,-14%,?,i,7%
O=C1N[C@H](Cc2ccccc2)COC(=O)[C@H](Cc2ccc(F)cc2)CC/C=C/C[C@H]1CC(=O)N(CCO)Cc1ccccc1,?,13%,i,i,19%
CC(C)c1ccc2nc3sc(C(=O)N4CCc5ccccc5C4)c(N)c3cc2c1,?,2%,i,i,?
Cc1ccc(/C(N)=N/OC(=O)CCc2ccccc2)cc1,?,8%,i,i,7.3µM*
CC1CC(=O)N(CC(=O)Nc2ccc3c(c2)OCO3)c2ccccc2S1 (centres undefined),-10%,1%,16µM*,?,3%
COc1ccc(S(=O)(=O)N2CN(Cc3ccco3)c3nc4ccccc4nc32)cc1,4%,?,5.8µM*,i,0%
CCN(CC)C(=O)CSc1nc(COc2ccccc2)nc2ccccc12,23µM*,-7%,i,i,0%
COc1ccc(-c2c(-c3cc(OC)cc(OC)c3)n(C)c3ccc(-c4cnc(N)nc4)cc23)cc1,?,1%,i,i,?
SMILES,ELG1 repair inh,SW480 rerep,KB-V1 MDR tox,KB-3-1 cytotox,MCF10A rerep
Cc1ccc(-n2ncc3c(=O)n(CC(=O)NCc4ccco4)cnc32)cc1C,-3%,?,?,23µM*,?
O=C(N/N=C\c1cn[nH]c1-c1ccccc1)c1ccc([N+](=O)[O-])cc1,-16%,4.1µM*,i,?,3%
CCOc1ccccc1NC(=S)NCCCn1ccnc1,12%,?,?,i,0.58µM*
COc1ccc(-c2csc3ncnc(Nc4ccc(OC)cc4OC)c23)cc1,/,/,i,i,/
CC1C(=O)N(Cc2cn(CCC3OCCO3)nn2)CCS(=O)(=O)N1Cc1ccc(-c2ccc(Cl)cc2)cc1 (centres undefined),/,/,i,?,/
COc1ccc(S(=O)(=O)N2CCOCC2)cc1NC(=O)Cc1sc(C)nc1-c1ccc(F)cc1,-19%,4%,12µM*,?,3%
CNC(=S)N(C)/N=C1/C(=O)N(Cc2c(Cl)cccc2Cl)c2ccccc21,-19%,?,?,i,18µM*
CCOC(=O)c1c(C)[nH]c(C)c1C(=O)CSc1nc2ccccc2c(=O)n1-c1ccc(Cl)cc1,?,?,10µM*,?,?
COc1cc(-c2nc(S(=O)(=O)c3ccc(Cl)cc3)c(N3CCOCC3)o2)cc(OC)c1OC,?,3%,0.52µM*,i,14%
CN1CCN(C2=C(Cl)C(=O)N(CCc3ccccc3)C2=O)CC1,?,1%,i,i,13%
CC1(C)Cc2c(C#N)c(OCC(=O)c3ccc(Cl)cc3)nc(-c3ccco3)c2CO1,?,-2%,i,i,2%
COc1ccc(-n2nc(C(=O)NCC(=O)N3CCC(C)CC3)c3ccccc3c2=O)cc1Cl,?,0%,i,i,6%
CCc1ccc(N/C(SCc2ccccc2C)=C(/C#N)C(=O)NCc2ccco2)cc1,-13%,3.7µM*,i,?,-38%[0.0737 µM]
COc1cccc(C(=O)Nc2ccc(F)cc2F)c1,?,-10%,i,i,4%
Cc1c(Cl)cccc1NC(=S)Nc1ccc2[nH]c(=O)[nH]c2c1,-5%,-13%,i,i,2%
COc1ccc(OC)c(NC(=O)CSc2ncnc3c2cnn3-c2ccccc2Cl)c1,9.2µM*,4%,?,?,?
CN(C)CCCNc1oc(/C=C/c2ccccc2)nc1C#N,?,-13%,i,i,-1%
CCn1nc(NC(=O)c2ccncc2)c2cc3ccc(C)cc3nc21,?,7%,9.2µM*,i,?
COCc1cc(=O)[nH]c(Nc2nc3ccccc3o2)n1,?,?,i,7.1µM*,?
COc1ccc(CCn2c(SCC(=O)Nc3cc(C)on3)nc3ccccc3c2=O)cc1OC,4%,-9%,?,i,-6%
